# Experimental data taken from publication PMC7862700, “An all-to-all approach to the identification of sequence-specific readers for epigenetic DNA modifications on cytosine”.
# How the values were obtained:
# Assay in all cases: DAPPL (digital affinity profiling via proximity ligation, sequencing); 10 mM Tris-HCl pH 7.5, 50 mM NaCl, 1 mM DTT, 4% glycerol, room temperature, 30 min; GST-TFs on glutathione beads, 16-mer random dsDNA library, 0.1% formaldehyde crosslink after washing; high values mean tight binding
# Conditions in all cases: protein: recombinant; tags: N-terminal GST; dsDNA, one strand shown
# ELK4 = target: T1, ELK4 (Homo sapiens, UniProt P28324-2 1-405)
# T1 sequence: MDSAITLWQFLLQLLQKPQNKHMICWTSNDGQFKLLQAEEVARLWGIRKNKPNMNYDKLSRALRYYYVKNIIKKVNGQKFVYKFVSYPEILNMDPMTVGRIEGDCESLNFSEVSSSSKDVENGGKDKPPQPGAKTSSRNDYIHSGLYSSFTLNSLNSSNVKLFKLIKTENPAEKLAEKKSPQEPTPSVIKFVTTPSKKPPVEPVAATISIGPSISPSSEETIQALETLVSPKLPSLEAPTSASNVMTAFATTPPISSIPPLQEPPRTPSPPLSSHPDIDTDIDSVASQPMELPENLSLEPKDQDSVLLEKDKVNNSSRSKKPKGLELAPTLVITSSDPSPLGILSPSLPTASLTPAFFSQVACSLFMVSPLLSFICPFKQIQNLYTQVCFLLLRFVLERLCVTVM
# In short: (§1)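 GST fusions of human transcription factors were expressed in yeast and captured with glutathione beads. Once given DNA barcodes and pooled alongside a tag-only sample, they were incubated for 30 min at room temperature with 200 nmole of a random double-stranded 16-mer DNA library in Tris/NaCl/DTT/glycerol buffer, then washed, crosslinked (0.1% formaldehyde), proximity-ligated, PCR-amplified and sequenced on an Illumina NextSeq500. The binding signal of each hexamer is its read frequency for a factor divided by its frequency for the tag-only sample.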
# ELF3 = target: T2, ELF3 (Homo sapiens, UniProt P78545 1-371)
# T2 sequence: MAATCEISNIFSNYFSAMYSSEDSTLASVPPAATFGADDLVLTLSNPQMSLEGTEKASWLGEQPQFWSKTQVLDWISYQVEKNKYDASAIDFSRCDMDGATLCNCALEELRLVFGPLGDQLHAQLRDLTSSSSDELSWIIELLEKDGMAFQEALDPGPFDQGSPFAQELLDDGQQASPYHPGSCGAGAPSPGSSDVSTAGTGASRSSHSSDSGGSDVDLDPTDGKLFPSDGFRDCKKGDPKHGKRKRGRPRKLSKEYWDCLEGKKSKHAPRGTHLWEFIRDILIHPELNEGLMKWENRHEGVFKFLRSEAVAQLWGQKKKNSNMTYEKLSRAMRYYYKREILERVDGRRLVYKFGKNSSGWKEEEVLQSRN
# In short: as §1
# ETV1 = ETV1 (Homo sapiens, UniProt P50549 1-477)
# Sequence of ETV1 (P50549 whole entry): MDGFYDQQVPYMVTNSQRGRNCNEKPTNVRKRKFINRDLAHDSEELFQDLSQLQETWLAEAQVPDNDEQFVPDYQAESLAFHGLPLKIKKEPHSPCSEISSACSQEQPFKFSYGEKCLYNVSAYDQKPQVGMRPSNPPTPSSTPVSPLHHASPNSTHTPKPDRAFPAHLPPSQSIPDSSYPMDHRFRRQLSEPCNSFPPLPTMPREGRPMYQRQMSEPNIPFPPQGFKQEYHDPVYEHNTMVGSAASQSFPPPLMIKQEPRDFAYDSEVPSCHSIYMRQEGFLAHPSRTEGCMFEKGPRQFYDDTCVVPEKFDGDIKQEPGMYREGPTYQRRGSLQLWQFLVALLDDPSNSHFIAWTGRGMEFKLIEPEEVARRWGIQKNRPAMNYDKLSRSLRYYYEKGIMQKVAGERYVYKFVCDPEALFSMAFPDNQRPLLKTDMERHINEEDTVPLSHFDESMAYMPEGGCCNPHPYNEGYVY
# In short: as §1
# ERF = target: T3, ERF (Homo sapiens, UniProt P50548 1-548)
# T3 sequence: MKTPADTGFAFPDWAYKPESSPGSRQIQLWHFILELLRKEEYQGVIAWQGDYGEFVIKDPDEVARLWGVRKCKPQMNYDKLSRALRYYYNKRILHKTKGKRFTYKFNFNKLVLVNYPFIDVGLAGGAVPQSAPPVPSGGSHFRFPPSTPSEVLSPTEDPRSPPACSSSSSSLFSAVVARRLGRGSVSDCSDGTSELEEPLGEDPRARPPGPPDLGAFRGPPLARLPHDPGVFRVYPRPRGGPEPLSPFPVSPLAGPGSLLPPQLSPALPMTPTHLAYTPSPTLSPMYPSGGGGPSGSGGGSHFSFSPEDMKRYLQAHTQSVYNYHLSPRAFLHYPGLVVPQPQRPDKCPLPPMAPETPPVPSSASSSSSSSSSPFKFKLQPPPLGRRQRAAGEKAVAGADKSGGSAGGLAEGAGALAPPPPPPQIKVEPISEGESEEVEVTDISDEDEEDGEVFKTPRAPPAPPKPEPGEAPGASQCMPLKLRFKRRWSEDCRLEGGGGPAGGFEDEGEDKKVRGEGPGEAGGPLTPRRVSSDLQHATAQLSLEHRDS
# In short: as §1
# ETV3L = target: T4, ETV3L (Homo sapiens, UniProt Q6ZN32 1-361)
# T4 sequence: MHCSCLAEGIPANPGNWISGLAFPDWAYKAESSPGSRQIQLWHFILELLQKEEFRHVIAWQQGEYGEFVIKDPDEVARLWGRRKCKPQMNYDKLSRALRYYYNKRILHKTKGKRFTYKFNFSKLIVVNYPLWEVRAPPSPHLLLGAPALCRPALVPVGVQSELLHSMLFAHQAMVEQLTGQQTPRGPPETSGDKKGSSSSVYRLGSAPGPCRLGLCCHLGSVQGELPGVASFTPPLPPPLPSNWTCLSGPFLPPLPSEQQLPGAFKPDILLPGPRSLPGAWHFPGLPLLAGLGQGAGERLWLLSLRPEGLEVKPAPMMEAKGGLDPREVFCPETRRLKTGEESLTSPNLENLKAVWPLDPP
# In short: as §1
# ETS2 = target: T5, ETS2 (Homo sapiens, UniProt P15036 1-469)
# T5 sequence: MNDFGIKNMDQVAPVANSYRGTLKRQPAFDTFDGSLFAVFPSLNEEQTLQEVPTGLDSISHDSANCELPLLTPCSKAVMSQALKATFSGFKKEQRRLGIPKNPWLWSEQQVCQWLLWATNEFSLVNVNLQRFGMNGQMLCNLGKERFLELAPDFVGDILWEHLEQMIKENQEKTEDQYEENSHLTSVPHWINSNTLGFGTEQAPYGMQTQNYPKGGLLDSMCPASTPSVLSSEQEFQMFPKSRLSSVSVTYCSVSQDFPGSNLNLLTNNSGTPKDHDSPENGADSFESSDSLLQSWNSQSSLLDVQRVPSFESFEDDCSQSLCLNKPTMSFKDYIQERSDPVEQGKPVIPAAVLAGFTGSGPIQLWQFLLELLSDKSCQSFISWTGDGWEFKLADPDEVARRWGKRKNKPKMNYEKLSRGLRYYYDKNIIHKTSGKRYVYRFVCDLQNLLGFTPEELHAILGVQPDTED
# In short: as §1
# SPDEF = target: T6, SPDEF (Homo sapiens, UniProt O95238 1-335)
# T6 sequence: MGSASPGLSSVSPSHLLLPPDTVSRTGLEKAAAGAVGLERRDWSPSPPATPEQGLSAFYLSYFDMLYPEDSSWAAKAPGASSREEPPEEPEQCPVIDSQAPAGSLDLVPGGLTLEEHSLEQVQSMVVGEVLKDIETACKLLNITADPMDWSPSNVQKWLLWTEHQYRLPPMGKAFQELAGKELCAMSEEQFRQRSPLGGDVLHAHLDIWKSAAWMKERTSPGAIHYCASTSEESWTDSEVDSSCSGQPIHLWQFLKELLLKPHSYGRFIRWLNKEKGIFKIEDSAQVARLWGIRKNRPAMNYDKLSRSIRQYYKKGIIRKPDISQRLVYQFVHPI
# In short: as §1
# ETV7 = target: T7, ETV7 (Homo sapiens, UniProt Q9Y603 1-341)
# T7 sequence: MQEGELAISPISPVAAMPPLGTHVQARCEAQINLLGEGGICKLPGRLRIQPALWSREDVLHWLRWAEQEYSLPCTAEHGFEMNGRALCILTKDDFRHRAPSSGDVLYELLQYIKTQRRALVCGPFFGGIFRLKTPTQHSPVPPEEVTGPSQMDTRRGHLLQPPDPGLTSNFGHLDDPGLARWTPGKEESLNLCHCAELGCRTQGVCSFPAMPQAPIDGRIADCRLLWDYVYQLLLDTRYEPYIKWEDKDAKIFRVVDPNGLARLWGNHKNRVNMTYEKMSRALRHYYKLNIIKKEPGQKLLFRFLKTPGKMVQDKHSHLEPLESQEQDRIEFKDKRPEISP
# In short: as §1
# ETV3 = target: T8, ETV3 (Homo sapiens, UniProt P41162-2 1-143)
# T8 sequence: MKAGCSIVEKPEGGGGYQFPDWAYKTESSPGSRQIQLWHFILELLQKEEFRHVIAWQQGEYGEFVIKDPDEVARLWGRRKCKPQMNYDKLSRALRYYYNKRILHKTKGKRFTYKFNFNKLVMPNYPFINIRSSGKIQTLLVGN
# In short: as §1
# ETV6 = ETV6 (Homo sapiens, UniProt P41212 1-452)
# Sequence of ETV6 (P41212 whole entry): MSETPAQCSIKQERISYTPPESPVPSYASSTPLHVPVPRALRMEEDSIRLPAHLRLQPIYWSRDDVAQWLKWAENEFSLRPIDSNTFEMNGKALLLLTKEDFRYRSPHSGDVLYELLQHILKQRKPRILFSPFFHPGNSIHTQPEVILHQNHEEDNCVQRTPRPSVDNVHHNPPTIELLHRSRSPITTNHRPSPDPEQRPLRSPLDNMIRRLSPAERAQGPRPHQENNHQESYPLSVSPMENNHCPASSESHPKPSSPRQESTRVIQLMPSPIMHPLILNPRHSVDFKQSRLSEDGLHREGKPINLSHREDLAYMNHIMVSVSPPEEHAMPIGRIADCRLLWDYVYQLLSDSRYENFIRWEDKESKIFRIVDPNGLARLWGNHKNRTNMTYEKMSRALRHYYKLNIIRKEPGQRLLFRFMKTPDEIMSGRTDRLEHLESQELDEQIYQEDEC
# In short: as §1
sequence,measurement,setting,value
CACAGC,binding signal,ELK4,"1.04 fold enrichment (6-mer frequency, TF over GST control)"
same,binding signal,ELF3,"1.04 fold enrichment (6-mer frequency, TF over GST control)"
same,binding signal,ETV1,"1.1 fold enrichment (6-mer frequency, TF over GST control)"
same,binding signal,ERF,"1.07 fold enrichment (6-mer frequency, TF over GST control)"
same,binding signal,ETV3L,"1.17 fold enrichment (6-mer frequency, TF over GST control)"
same,binding signal,ETS2,"1.01 fold enrichment (6-mer frequency, TF over GST control)"
same,binding signal,SPDEF,"1.03 fold enrichment (6-mer frequency, TF over GST control)"
same,binding signal,ETV7,"1.12 fold enrichment (6-mer frequency, TF over GST control)"
same,binding signal,ETV3,"1.05 fold enrichment (6-mer frequency, TF over GST control)"
same,binding signal,ETV6,"1.01 fold enrichment (6-mer frequency, TF over GST control)"
